# Measurements reported in PubChem BioAssay (NCATS).
# Several values for one entry are separate records, joined by “and”; a condition that tells them apart may be missing. Equal values may be shown once. Records with an inconclusive call do not appear. Activity calls are given as the source filed them. The call rests on the fitted dose curve; in most records, active means well fitted activation curve with a large enough effect; inconclusive means small, poorly fitted or top-dose-only effect; inactive means no such curve, though single readings can be large or run the other way.
# Molecular target: Cellular tumor antigen p53 (Homo sapiens) (UniProt P04637)
# Sequence (P04637 whole entry, looked up): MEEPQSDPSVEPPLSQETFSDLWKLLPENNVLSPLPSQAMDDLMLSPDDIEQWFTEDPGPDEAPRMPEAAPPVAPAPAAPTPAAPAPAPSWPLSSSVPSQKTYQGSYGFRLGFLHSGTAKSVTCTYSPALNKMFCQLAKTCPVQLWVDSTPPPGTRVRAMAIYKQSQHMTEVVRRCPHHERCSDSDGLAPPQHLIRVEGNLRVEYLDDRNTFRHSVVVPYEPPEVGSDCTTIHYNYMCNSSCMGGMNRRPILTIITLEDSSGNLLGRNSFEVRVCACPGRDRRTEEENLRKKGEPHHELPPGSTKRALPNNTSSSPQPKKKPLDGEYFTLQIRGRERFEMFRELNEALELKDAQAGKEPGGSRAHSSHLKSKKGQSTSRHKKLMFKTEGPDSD
# Experiment: Primary qHTS for small molecule compounds that upregulate eGFP-tagged delta133p53alpha (in N-terminal) cells. (AID 2060322);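 further: series mostly up to about 56 µM; 0% = DMSO vehicle and 100% = reference activator; nearly all actives have a fitted effect of over 75% in size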
# Conditions: NCI-H358 eGFP-delta133p53alpha fluorescence, 24 h; activation: hits give high values
# Procedure, shortened: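 NCI-H358 cells pre-induced 24 h with 10 ng/ml doxycycline to express N-terminal eGFP-delta133p53alpha, then dosed 24 h at 37C without doxycycline; fixed, Hoechst-stained, GFP intensity by laser scanning cytometry, normalized to DMSO (0%) and 57.5 uM 5-azacytidine (100%).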
row,Compound,activation
1,CC1(C)CCC2(C(=O)O)CCC3(C)C(=CCC4C5(C)CCC(O)C(C)(CO)C5C(O)CC43C)C2C1 (stereo not given),-18.8% (inactive)
2,CC(C)=CCC/C(C)=C/CO[C@@H]1O[C@H](CO)[C@@H](O)[C@H](O)[C@H]1O,-4.46% (inactive)
3,COC(=O)C1=CO[C@@H](O[C@@H]2O[C@H](CO)[C@@H](O)[C@H](O)[C@H]2O)[C@@H]2[C@@H](C(=O)O)CC[C@H]12,-5.34% (inactive)
4,CCOc1ccc(-c2ccc(Cn3c(CC(C)(C)C(=O)O)c(SC(C)(C)C)c4cc(OCc5ccc(C)cn5)ccc43)cc2)cn1,-1% (inactive) and 3% (inactive)
5,COC(=O)C1(C)CCC2(C(=O)O)CCC3(C)C(=CCC4C5(C)CC(O)C(OC6OCC(O)C(O)C6O)C(C)(CO)C5CCC43C)C2C1 (stereo not given),-6.11% (inactive)
6,CO[C@H]1C[C@@H]2CC[C@@H](C)[C@@](O)(O2)C(=O)C(=O)N2CCCC[C@H]2C(=O)O[C@H]([C@H](C)C[C@H]2CC[C@@H](OP(C)(C)=O)[C@H](OC)C2)CC(=O)[C@H](C)/C=C(\C)[C@@H](O)[C@@H](OC)C(=O)[C@H](C)C[C@H](C)/C=C/C=C/C=C/1C,11% (inactive)
7,O=C(O)c1cccc(C(=O)CCC2OC(n3cnc4c(=O)[nH]cnc43)C(O)C2O)c1 (stereo not given),15.3% (inactive)
8,COc1cc(C(=O)NC2CCN(C)CC2)ccc1Nc1ncc2c(n1)N(C1CCCC1)CC(F)(F)C(=O)N2C,29.5% (inactive)
9,CN1C(=O)N(c2cc(Cl)cc(Cl)c2)C(=O)[C@@]1(C)Cc1ccc(Br)cc1,5% (inactive)
10,CC(=O)c1ccc(O[C@@H]2O[C@H](CO[C@@H]3OC[C@@H](O)[C@H](O)[C@H]3O)[C@@H](O)[C@H](O)[C@H]2O)cc1,-12.2% (inactive)
11,CC(=O)O[C@@]1(C)C[C@@H](O)[C@]2(O)C=CO[C@@H](O[C@@H]3O[C@H](CO)[C@@H](O)[C@H](O)[C@H]3O)[C@@H]21,-14.5% (inactive)
12,CC(=O)C1=CCC2C3CC=C4CC(O)CC(O)C4(C)C3C(O)CC12C (stereo not given),6.11% (inactive)
13,C/C=C/C=C/C(=O)OC1CC/C=C/C(O)C(O)C(CCC)OC1=O (stereo not given),-12.2% (inactive)
14,COc1cc(C)c(C(=O)O[C@H]2[C@@H](OC(C)=O)[C@H](n3ccc(=O)[nH]c3=O)O[C@@H]2CO)c(OC)c1,-10.7% (inactive)
15,CC(=O)N[C@@H](CCCCN)C(=O)N(C)[C@@H](CC(C)C)C(=O)N[C@H](C(=O)N(C)[C@@H](Cc1ccccc1)C(=O)N[C@H](Cc1ccccc1)C(N)=O)C(C)C,7.67% (inactive)
16,CC1(C)[C@@H](O[C@H]2O[C@H](C(=O)O)[C@@H](O)[C@H](O)[C@H]2O[C@@H]2O[C@H](C(=O)O)[C@@H](O)[C@H](O)[C@H]2O)CC[C@]2(C)[C@H]3C(=O)C=C4[C@@H]5C[C@@](C)(C(=O)O)CC[C@]5(C)CC[C@@]4(C)[C@]3(C)CC[C@@H]12,-7.67% (inactive)
17,CC1(C)CCCC2(C)C(CO)C(CO)=CCC12 (stereo not given),-3.82% (inactive)
18,CC(C)=CCC/C(C)=C/CCC1(C)Oc2c(c(O)cc3c2CN(C(CCC(=O)O)C(=O)O)C3=O)CC1O (stereo not given),-13.7% (inactive)
19,CC1COC(Nc2ccc3ncnc(Nc4ccc(OCc5nccs5)c(Cl)c4)c3c2)=N1 (stereo not given),13.4% (inactive)
20,CC(=O)OC[C@@]12[C@H](O)C[C@@H](C)[C@]3(C[C@@H](c4ccoc4)OC3=O)[C@H]1C[C@H](O)C[C@]21CO1,27.5% (inactive)

row,Compound,activation
1,CC1(C)CC[C@]2(C(=O)O)[C@H](O)C[C@]3(C)C(=CCC4[C@@]5(C)CC[C@H](O[C@@H]6OC[C@@H](O)[C@H](O)[C@H]6O)[C@@](C)(C(=O)O)C5CC[C@]43C)[C@@H]2C1 (stereo not given in full),6.11% (inactive)
2,CC(=O)OC(C)(C)/C=C/C(=O)C(C)(O)C1C(O)CC2(C)C3CC=C(C(C)(C)C(=O)O)C(CC(=O)O)C3(C)C(=O)CC12C (stereo not given),-3.82% (inactive)
3,O=C(O)c1cccc(CN2C(=O)/C(=C(\c3ccccc3)c3ccc(Cl)cc3)c3ccccc32)c1,-4.46% (inactive)
4,C[C@H](NC(=O)C(C)(C)Oc1ccc(C(F)(F)F)cn1)[C@@H](Cc1ccc(Cl)cc1)c1cccc(C#N)c1,5.36% (inactive)
5,C=C(C(=O)O)[C@@H]1CC[C@@]2(C)CCC[C@@](C)(O)[C@@H]2C1,10.7% (inactive)
6,COC1OC(=O)C2=C1C1(C)CCCC(C)(C)C1CC2O (stereo not given),-8.04% (inactive)
7,COc1ccc(-c2ccccc2)cc1NS(=O)(=O)c1cc(Cl)cc(Cl)c1O,-8.33% (inactive)
8,C=C(C(=O)O)[C@@H]1CC[C@H](C)[C@@H]2CC(=O)C(C)=C2C1,-8.04% (inactive)
9,CC(C)=CCC[C@](C)(O[C@@H]1O[C@H](CO[C@@H]2OC[C@@H](O)[C@H](O)[C@H]2O)[C@@H](O)[C@H](O)[C@H]1O)[C@H]1CC[C@]2(C)[C@@H]1[C@H](O)C[C@@H]1[C@@]3(C)CC[C@H](O[C@@H]4O[C@H](CO)[C@@H](O)[C@H](O)[C@H]4O)C(C)(C)[C@@H]3CC[C@]12C,6.33% (inactive)
10,CC(=O)OCC1OC(O[C@H]2CC[C@@]3(C)C(CC[C@]4(C)C3CC=C3[C@@H]5CC(C)(C)CC[C@]5(C(=O)O)CC[C@]34C)[C@]2(C)CO)C(O)C(O)C1OC1OC(C)C(O)C(OC2OCC(O)C(O)C2O)C1O (stereo not given in full),-6.11% (inactive)
11,CO[C@H]1[C@@H](O)[C@H](O[C@H]2CC[C@@]3(C)C(CCC4C3CC[C@]35COC6(COC(=O)C6)C3CCC45O)C2)O[C@@H](C)[C@@H]1OC1OC(CO)C(OC2OC(CO)C(O)C(O)C2O)C(O)C1O (stereo not given in full),6.87% (inactive)
12,OCC(CO[C@@H]1O[C@H](CO)[C@@H](O)[C@H](O)[C@H]1O)c1ccc2c(c1)OCO2 (stereo not given in full),24.1% (inactive)
13,COc1cc(O)cc(C)c1C(=O)OC1C(CO)OC(OC2C(O)C(O)C(O)C(O)C2O)C(O)C1O (stereo not given),-29% (inactive)
14,C/C=C(\C)C(=O)OCC1OC(OCC2OC(OC3(CO)OC(CO)C(O)C3O)C(O)C(O)C2O)C(O)C(O)C1O (stereo not given),-9.16% (inactive)
15,O=C1[C@H](O[C@@H]2O[C@H](CO)[C@@H](O)[C@H](O)[C@H]2O)Oc2ccccc2N1O,14.3% (inactive)
16,CC(C)c1ccc2c(c1)[C@H](O)CC1[C@@](C)(C(=O)O)CCC[C@]21C (stereo not given in full),-4.46% (inactive)
17,CC1=CC2/C=C(\C)CC[C@@H](O)[C@@H](O)[C@@H]3O[C@@H]3C(=O)[C@]23C(=O)N[C@@H](CC(C)C)[C@@H]3[C@@H]1C (stereo not given in full),0% (inactive)
18,Cc1cc(OCCCS(C)(=O)=O)cc(C)c1-c1cccc(COc2ccc(C3=CC(=O)NS3=O)cc2)c1 (stereo not given),-18.3% (inactive)
19,CCC(C)CNCC(=O)N1CCC2SC=CC2C1COc1cccc(C)c1 (stereo not given),17.9% (inactive)
20,C[C@@H]1CC[C@]2(C(=O)O[C@@H]3O[C@H](CO)[C@@H](O)[C@H](O)[C@H]3O)CC[C@]3(C)C(=CCC4[C@@]5(C)C[C@@H](O)[C@H](O)C(C)(C)C5CC[C@]43C)C2[C@]1(C)O (stereo not given in full),-17.6% (inactive)
